Data published in ChEMBL document CHEMBL3988442, “University of Dundee, Small-Polar-MMV Screening Library” (2021).
In all, about 48,000 compounds went through this assay and about 13,000 (27%) showed an effect of 50% or more. Some of the results follow.

Test system: Wolbachia pipientis
Assay: Anti-Wolbachia Cell-Based Screen
Assay type: functional
Design: scale not given: in the data most compounds retested in dose-response had high values
Conditions: 5 µM

SMILES | Percent Effect
CCN1CCC2(CCN(Cc3nccs3)CC2)C1=O.O=C(O)C(F)(F)F | -3.246%
CC(C)CO[C@H]1CN(S(=O)(=O)c2cn(C)cn2)[C@@H]2CCCO[C@H]12.O=C(O)C(F)(F)F | -4.682%
O=C(c1ccccc1OCC1CC1)N1CCCC1Cn1cccn1 (stereo unspecified) | 15.75%
N#CC1COCCN1C(=O)c1ccc2[nH]ccc2c1 (stereo unspecified) | 142.7%
Cc1nc(CNC(=O)CCN2CCN(c3ccccn3)CC2)oc1C | -3.101%
CN(C)c1cc(CC(NC(=O)C2CC2)c2ccccc2)nc(C2CC2)n1 (stereo unspecified) | 92.65%
CCN(CC)S(=O)(=O)c1cccc(C(=O)N(C)Cc2ccsc2)c1 | 98.21%
CC(c1cccc(S(N)(=O)=O)c1)N(C)CCCOc1ccccc1 (stereo unspecified) | 114.5%
c1cnn(CCC2CCCCN2Cc2cnc(C3CCCCC3)nc2)c1 (stereo unspecified) | -23.18%
O=C(NCCNC(=O)C1CCN(CC(F)(F)F)CC1)c1ccoc1 | 16.83%
Cc1ncccc1NC(=O)[C@@H]1CCO[C@@H]2CCN(c3ccccc3)C[C@@H]21.O=C(O)C(F)(F)F.O=C(O)C(F)(F)F | 108.5%
Cc1cc(Nc2nc(C)cs2)nc(C2CCCCN2CCO)n1 (stereo unspecified) | -3.809%
O=C(NCCCn1cccn1)C1CCC(=O)N(CC2CCCCC2)C1 (stereo unspecified) | -8.272%
COCCO[C@@H]1CCN(c2cc(OC)ncn2)[C@H]1Cc1cnn(C)c1 | -2.108%
CN(CC(O)CO)C(=O)c1coc(COc2cccc(F)c2)n1 (stereo unspecified) | -18.15%
COCCN1CCN(CC(=O)N(C)Cc2ccc(F)cc2)CC1C (stereo unspecified) | 0.8723%
CC1N(c2cnn(C)c2)C(=O)COC12CCN(CC1CC1)CC2.O=C(O)C(F)(F)F (stereo unspecified) | 102.9%
O=C(NCC(=O)N1CCCCC1)c1ccc(Cl)cc1I | -12.84%
O=C(CSc1ccc2c(c1)OCCO2)NS(=O)(=O)c1cc(F)ccc1F | -16.91%
c1ccc(OCCN2CCC(n3cncn3)CC2)cc1 | 93.12%
CCNC(=O)NC(=O)CSC(C)c1ccccc1F (stereo unspecified) | -4.407%
CCc1nn(C)c(CC)c1CNC(=O)Nc1cccc2c1CCN2C | -5.732%
COc1cccc(CNCCc2cc(F)cc3c2OCOC3)c1 | -0.9463%
O=C(NCC1(O)CCOCC1)c1ccc(F)cc1 | 96.45%

SMILES | Percent Effect
Cc1nc(CN2CCCC(N(C)CCc3cccs3)C2)no1 (stereo unspecified) | 6.086%
Cc1ccc(N2CCCC(NCCS(C)(=O)=O)C2)nn1 (stereo unspecified) | 2.432%
CC(C)OCCCN1CCCC(c2nc3ccccc3n2C(C)C)C1 (stereo unspecified) | -14.63%
Cc1cc(C(=O)N2CCc3[nH]cnc3C2C(=O)O)c(-c2ccccc2)o1 (stereo unspecified) | -20.72%
Cc1cc(C)n(C2CCCN(C(=O)c3cnc4onc(C)c4c3)C2)n1 (stereo unspecified) | 3.729%
Cc1ccsc1-c1nccn1CCS(C)(=O)=O | -15.8%
Cc1ccc(-c2cn3c(n2)CO[C@@H](CNCc2nccs2)C3)cc1 | -9.469%
CN(C)C(=O)N1CC2(CCNCC2)c2cc(Cl)ccc21.Cl | -23.53%
CN1N=C(C(=O)N(Cc2ccco2)C2CCCC2)CCC1=O | 120.9%
Cc1ccc(-c2cc(-c3nc(CN4CCN(C)CC4)no3)n[nH]2)cc1 | -2.901%
CCc1sc(C(=O)Nc2cnn(CC(=O)NC3CC3)c2)cc1C | -4.419%
Cc1cc(C[C@@H]2CCC[C@H]2NCc2ccccc2C)on1.O=C(O)CC(O)(CC(=O)O)C(=O)O | 135%
Cc1nc(C)c(C)c(NCCSCc2[nH]cnc2C)n1 | -16.36%
Cc1cc(NC(=O)c2nc(N3CCCC3)ncc2Cl)nc(C(C)C)n1 | -9.396%
CN1CC(=O)N(C2CCNC2)Cc2c(NC3CCCC3)ncnc21 (stereo unspecified) | 104.3%
Cc1csc(CCNC(=O)c2cc3c(nc2O)CCC(C)C3)n1 (stereo unspecified) | -7.199%
O=C(O)C(F)(F)F.O=C(c1ccno1)N1CCc2ncnc(-c3ccncc3)c2CC1 | 111.4%
OCCC1CN(c2ncnc3[nH]cnc23)CCN1Cc1cccs1 (stereo unspecified) | 9.965%
Cn1cc(C(=O)Nc2ccc3c(c2)CN(C(=O)c2ccco2)CC3)nn1 | 12.57%
Cc1nnc(SCCCNC(=O)Cc2ccc3c(c2)OCO3)s1 | -3.831%
O=C(c1cc[nH]n1)N1CCOCC2(C1)CN(c1ccccc1)C(=O)CO2 (stereo unspecified) | 99%
Fc1ccc(CN2CCC(c3nccnc3-n3ccnc3)CC2)cc1 | -7.393%
O=c1[nH]c(C2CCOC2)nc2ccc(Cl)cc12 (stereo unspecified) | -0.06581%
COc1ncccc1C(=O)NC1(c2cccc(F)c2)CCOCC1 | 0.9313%

SMILES | Percent Effect
CCn1c(SCC(N)=O)nnc1-c1csc2c1CCCC2 | 115.1%
CN(CCCOc1ccccc1)C(=O)CN1CCc2cncnc2C1 | 0.7453%
CN1C(=O)C2(CCN(C(=O)c3cccnc3)CC2)c2cccc(F)c21 | 5.447%
CC(C)C(C(N)=O)c1cccc(Cl)c1 (stereo unspecified) | -0.9613%
COCC(=O)N1CCCC1c1nccnc1Nc1ncccn1 (stereo unspecified) | 112.6%
Cc1ccc(C(C(=O)N2CCN(C(=O)c3ccc[nH]3)CC2)N(C)C)cc1 (stereo unspecified) | 1.987%
O=C(O)c1cc(C2=CCCCC2)cc(S(=O)(=O)NCc2ccccn2)c1 | -10.69%
Cc1ccc(C2(C(=O)N3CCC(n4cc(C(C)O)nn4)CC3)CC2)cc1 (stereo unspecified) | -9.43%
CCn1cc(CN2CCCN(C(=O)CCn3cc(C)cn3)CC2)cn1 | 86.19%
CC(CO)CNC(=O)c1cc2cccc(F)c2o1 (stereo unspecified) | -10.54%
CC(C)CC(CNC(=O)c1cccnc1Oc1cccnc1)N(C)C (stereo unspecified) | -29.76%
Cc1ccc(S(=O)(=O)N2CCN(CCC#N)CC2)s1 | 7.923%
CCNc1ncc(C(=O)N2CCc3c(nc(C)nc3N(C)C)C2)cn1 | 95.13%
CCCC(O)CN1CCC(=O)N(CC2CC2)Cc2cc3c(cc21)OCO3 (stereo unspecified) | 71.64%
O=S(=O)(NCCn1ccc(-c2ccncc2)n1)C1CC1 | -3.151%
CC(C)(C)c1cc(=O)n2c(n1)SCC(C(=O)NCc1cccs1)C2 (stereo unspecified) | 98.61%
O=C(CC1Cn2ncnc2NC1=O)Nc1ccc(F)c(F)c1 (stereo unspecified) | 110.9%
NC(=O)C1CCN(C(=O)c2ccn(-c3ccc(F)cc3)n2)C1 (stereo unspecified) | -7.383%
Cc1cc(CN2CCOC(CN(C)c3cccnn3)C2)no1 (stereo unspecified) | -1.412%
CN(CCc1ccc2c(c1)CCO2)C1CCS(=O)(=O)CC1 | -8.2%
NCC(=O)N1CCCC(O)(CN2CCN(c3ccccc3)CC2)CC1 (stereo unspecified) | 149.6%
N#Cc1ccccc1OCCN1CCCC1Cn1cccn1 (stereo unspecified) | 7.756%
CCOCC(=O)N1C[C@@H](O)[C@H](N2CCN(c3ccccc3)CC2)C1 | 110.9%
O=C(NC1CCC1)C1CCC2(CN(C(=O)c3ccco3)C2)O1 (stereo unspecified) | -15.31%

SMILES | Percent Effect
COCCc1noc(CN2CCOC(Cn3cc(C)cn3)C2)n1 (stereo unspecified) | 92.63%
CC(C)(C)C(=O)N1C[C@@H](F)[C@@H](OCc2nc3ncccc3[nH]2)C1 | -11.47%
Cc1cc(C)n(CC2CN(CCOc3cccc(C#N)c3)CCO2)n1 (stereo unspecified) | -7.515%
CCC(CN1CCN(C)CC1)NC(=O)C1(c2cccc(F)c2)CC1.O=C(O)CC(O)(CC(=O)O)C(=O)O (stereo unspecified) | 126%
Cc1cc(C)nc(Nc2nccnc2C2CCCN(C(CO)CO)C2)n1 (stereo unspecified) | 89.81%
NC(=O)Nc1cc(F)ccc1SCC(F)F | -8.756%
CC(C)Nc1cc(N2CCC(n3cc(CCO)nn3)CC2)ncn1 | 96.69%
CN(C)C(=O)CN1C[C@@H]2CC[C@H](C1)N(C(=O)CCCn1cncn1)C2 | 9.651%
O=C(c1csc(-c2ncccn2)n1)N1CCN(C2CCCC2)CC1 | -8.107%
O=C(NC1(C(=O)O)CCCC1)C1Cc2cc(F)ccc2O1 (stereo unspecified) | -1.866%
Cc1cccc(-n2cnc(Cl)c2CO)c1 | 116.1%
O=S1(=O)C[C@@H]2[C@H](C1)N(Cc1nc3ccccc3[nH]1)CCN2CC1CC1 | 0.3251%
Cc1cnc(CN2CCOC(Cn3nc(C)nc3C)C2)cn1 (stereo unspecified) | 1.014%
COCCN(C)C[C@@H]1CN(C(=O)c2c(F)ccc(OC)c2F)C[C@@H]1CO | -13.51%
CN1CCN(Cc2cnc3n2CCN(C(=O)c2cscn2)C3)CC1 | 22%
CC(C(=O)N1CCN(CCOc2ccccc2)CC1)n1cncn1 (stereo unspecified) | -7.881%
COCCCN1CCC(CNc2nccc(-c3cnn(C)c3)n2)C1 (stereo unspecified) | 0.7819%
OCC1(O)CCCN(Cc2nnc(-c3ccccc3)o2)CC1 (stereo unspecified) | 97.17%
COc1ccc(NC(=O)N2CCC(CSC)C2)cc1C (stereo unspecified) | -50.59%
Cc1nc(CN(C)C(=O)c2ccc(Cn3cnnn3)cc2)cs1 | -19.39%
COCCNS(=O)(=O)c1cccc2c1CN(C(=O)c1cnccn1)CC2 | -8.732%
O=C(NCCC(O)c1cccs1)c1ccc(Br)o1 (stereo unspecified) | -2.242%
CCSCCC(C)N(C)C(=O)c1cc(C)on1 (stereo unspecified) | -12.53%
CC[C@H](C)Cn1nc(C2CCNCC2)n(Cc2ccccc2)c1=O | -2.943%
